Cycloheximide cs: affects cycloheximide protein synthesis inhibition readout, counter-screen | cell reporter, cycloheximide protein synthesis inhibition counterscreen | AID 2314 | max response, % | hit rate 12% among 300,000; in the data active means max response mostly above about 13%, no sharp cut-off; inactive means mostly below about 14%; further: read at 38.3 µM for the half of the compounds with a filed dose
Shiga toxin inh: Shiga toxin inhibition; Vero cells, Shiga toxin protein synthesis inhibition reporter; inhibition, % at 38.7 µM; hit rate 9.2% among 290,000; AID 2315; in the data active means inhibition mostly above about 28%, no sharp cut-off; inactive means mostly below about 43%
NS1 inh: blocks influenza NS1 protein function. hit rate 0.4% among 270,000. Potency, µM (titrated, usually from 46.1 µM); calls by dose curve; further: actives are rising curves; nearly all actives have a fitted effect of over 50% in size
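A cell-based growth assay was used: compounds that relieve NS1-induced slow growth of budding yeast raise OD600. Assay medium was yeast nitrogen base with ammonium sulphate and -URA supplement, pH 6.0, with 2% galactose.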
FBPA Giardia inh: Giardia lamblia aldolase inhibition; A8B2U2; hit rate 0.71% among 290,000; purified Giardia FBPA; Potency, µM (highest dose often 59.6 µM), most hits filed as inhibitors; further: nearly all actives have a fitted effect of over 55% in size
Target sequence (A8B2U2 whole entry, looked up): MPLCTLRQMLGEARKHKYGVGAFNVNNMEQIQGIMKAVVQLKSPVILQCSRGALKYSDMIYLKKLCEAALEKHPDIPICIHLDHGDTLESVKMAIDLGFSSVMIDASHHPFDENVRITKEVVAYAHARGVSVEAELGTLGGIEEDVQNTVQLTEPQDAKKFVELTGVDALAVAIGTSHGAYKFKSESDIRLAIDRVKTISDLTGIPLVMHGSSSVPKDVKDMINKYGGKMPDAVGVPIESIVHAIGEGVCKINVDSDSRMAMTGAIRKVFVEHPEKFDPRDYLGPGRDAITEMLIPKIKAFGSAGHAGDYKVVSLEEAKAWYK
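Giardia FBPA (40 nM reagent) was preincubated 10 min at RT with compound (up to 57.5 uM final), then substrate plus GAPDH/TPI/NAD/arsenate coupling system with diaphorase/resazurin was added; resorufin fluorescence (525/598 nm) was read after 20 min.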
Pf growth 48h: P. falciparum growth inhibition at 48 hours (one generation). hit rate 5.9% among 310,000. P. falciparum luciferase growth in erythrocytes, 48 h. Potency, µM (top dose mostly 28.7 µM), usual class: inhibitors
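In quantitative HTS format, infected erythrocytes bearing luciferase-reporter parasites were treated for a single generation at 37 C. Luminescence after adding detection reagent served as the growth measure.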
Pf growth 96h: inhibits malaria parasite growth, 96 h; P. falciparum luciferase reporter growth, 96 h; Potency, µM (doses to about 28.7 µM), usual class: inhibitors; hit rate 6.9% among 320,000; AID 504834
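Cell-based qHTS: luciferase-tagged P. falciparum in erythrocytes (2% hematocrit, 0.05% parasitemia final) incubated with compounds for 96 hours, 37 C, 5% CO2; luciferase detection reagent then added and luminescence measured.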
Hits are given with their value; – = inactive; ? = inconclusive; · = not tested or not shown; [ ] = remark or other dose. Rows were chosen to be rich in hits. Some 21% of all compounds tested hit in one or more screens of this group. Unless noted, the call rests on the fitted dose curve; in most records, active means well fitted curve in the direction sought with a large enough effect; inconclusive means small, poorly fitted or top-dose-only effect, or another doubt; inactive means no such curve, though single readings can be large; an effect the other way counts as inactive or inconclusive.

SMILES	Cycloheximide cs	Shiga toxin inh	NS1 inh	FBPA Giardia inh	Pf growth 48h	Pf growth 96h
O=C(NC(=S)NNC(=O)c1ccccc1F)c1cccnc1	20	55	–	?	–	–
COc1cc(/C=C2/C(=N)N3N=C(CC(=O)N4CCOCC4)SC3=NC2=O)ccc1OCc1ccccc1	21	35	–	·	–	–
CCOCC(=O)Nc1cc(C(F)(F)F)ccc1Oc1cccc(Br)c1	–	–	–	–	?	0.465µM
Fc1ccc(NC(=S)NC2CCN(Cc3ccccc3)CC2)cc1	–	–	–	–	–	–
CC(=O)c1c(C)[nH]c(C(=O)NCCc2c[nH]c3ccccc23)c1C	39.1	41.1	–	–	–	–
Nc1nc(N)nc(-c2cc(C(F)(F)F)ccc2Cl)n1	·	·	·	·	–	–
CCNc1ncc2nc(-c3ccc(F)cc3)c(=O)n(CCc3ccccc3)c2n1	·	·	·	–	·	·
O=C(CC1Nc2c3ccccc3nc(=S)n2C1=O)NC1CCCCC1 (configuration not stated)	–	–	·	–	?	?
O=C(NC1=NCCS1)NC12CC3CC(CC(C3)C1)C2	–	–	–	–	–	1.2µM
COc1ccc(-c2cc(N)n(S(=O)(=O)c3c(F)c(F)c(F)c(F)c3F)n2)cc1OC	14	33	–	–	?	?
CN1CCN(c2ccc(CNS(=O)(=O)Cc3cccc(C(F)(F)F)c3)cc2)CC1	–	–	–	–	–	–
Cc1nnc(SCc2ccccc2)n(N)c1=O	–	–	–	–	–	–
Cc1ccc(OCc2cc(C(=O)N3CCN(c4ccccc4)CC3)no2)cc1C	41	59	–	·	–	–
O=C(N/N=C/C(Br)=C\c1ccccc1)c1ccco1	46.3	46.9	–	–	2.62µM	4.15µM
CC[C@@H](C)CN1C(=O)N[C@@H](c2ccccc2)C(C(=O)OC)=C1C	·	·	·	–[12.9 µM]	·	·
O=C(Nc1cccc(S(=O)(=O)N2CCCCC2)c1)C1CCCN1S(=O)(=O)c1ccccc1F (configuration not stated)	·	·	·	·	10µM	?
Cc1ccc(-c2[nH]n3c(=O)c4c(nc3c2C)CCCC4)cc1	–	–	?	–	0.0465µM	–
CC(=O)c1cccc(NC(=S)N2CCN(S(=O)(=O)c3ccccc3)CC2)c1	9.7	–	–	–	?	4.15µM
CCn1c(C)c(/C=N/Nc2nc3ccccc3s2)c2ccccc21	61	105	–	·	?	?
C=CCN=c1scc(-c2ccco2)n1/N=C/c1ccc(O)c(O)c1O	–	–	–	22µM	?	?
O=C(CSc1nnc(-c2ccccc2Cl)n1Cc1ccco1)Nc1ccc2c(c1)OCCO2	13	–	–	–	?	·
Cc1cc(-c2cc(C(=O)O)c3ccccc3n2)c(C)s1	–	–	–	–	–	1.7µM
O=C1N[C@@]2(CN3CCC2CC3)C(=O)N1CN(Cc1ccccc1)c1ccccc1	·	·	–	·	·	·
COc1ccc2[nH]cc(S(=O)(=O)c3ccc(C(C)C)cc3)c(=O)c2c1	–	–	·	–	–	–
CC(=O)c1cn(CC(=O)NCc2ccco2)c2ccccc12	–	129.6	–	·	–	?
SMILES	Cycloheximide cs	Shiga toxin inh	NS1 inh	FBPA Giardia inh	Pf growth 48h	Pf growth 96h
CCOC(=O)C1CCCN(Cc2ccc(OCc3ccccc3)c(OC)c2)C1 (configuration not stated)	18.1	·	–	–	–	13.1µM
CCN(CC)C1CC(=O)N(c2cccc(Cl)c2)C1=O (configuration not stated)	–	·	–	–	–	–
O=C(O)COCC(=O)Nc1ccc(-n2nc(C(F)(F)F)cc2-c2cccs2)cc1	–	–	–	–	–	–
O=C(CCc1ccc(S(=O)(=O)N2CCOCC2)cc1)Nc1cc(Cl)ccc1N1CCOCC1	–	–	–	–	6.6µM	–
N#CCCn1c(=O)c(-c2ccc(F)cc2)nc2cnc(OCc3ccccc3)nc21	·	·	·	–	·	·
c1ccc(CCNc2nc(-c3ccccn3)cs2)cc1	40	86	–	–	?	–
COc1ccc(CNc2cc(-c3cccnc3)ncn2)c(OC)c1	·	·	·	–	·	·
Cc1sc(NC(=O)c2ccccc2)c(C#N)c1-c1ccccc1	43	26	–	–	–	4.1µM
CC(=O)C(=O)O	–	–	·	–	·	·
CC12CCC(=O)N1C(C(=O)NNC(=O)COc1cccc(C(F)(F)F)c1)CS2 (configuration not stated)	·	·	·	·	–	–
CCCc1cc(C(=O)Nc2sc(C)c(CC)c2C#N)no1	13	–	–	–	–	–
CC(=O)c1ccc(OC(=O)Cc2cccc3ccccc23)cc1	–	–	–	–	–	–
NC(=S)N/N=C/c1ccccc1O	–	–	–	–	0.33µM	1µM
COc1ccc(NC(=O)CN(C)C(=O)Cn2c(=O)oc3ccccc32)cc1	·	·	·	·	–	–
O=C(COC(=O)CCc1c[nH]c2ccccc12)NCc1ccccc1	–	–	–	–	–	–
COc1cccc(/C=C2\SC(=S)N(CCC(=O)Nc3ccc(O)cc3)C2=O)c1	30.1	46.6	–	–	–	?
Cc1ccc(C(=O)Nc2ccc3c(c2)OCO3)cc1	25	–	–	?	·	–
CC1/C(=N/O)CC(c2ccccc2)NC1c1ccccc1 (configuration not stated)	–	–	–	–	·	?
C(=NCCN1CCOCC1)=NC1CCCCC1	·	·	–	·	·	·

Assay outcomes as filed in PubChem BioAssay.
